In PubChem BioAssay AID652264 (National Center for Advancing Translational Sciences (NCATS), 2013):
Activity calls are given as the source filed them.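 The calls were made as follows: active = compounds blocking cell cycle progression with a potency of 5000 nM or lower; inconclusive = potency above 5000 nM but under 10000 nM; inactive = the rest.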

experiment: qHTS for Inhibitors of Ubiquitin-specific Protease USP2a Using CHOP2 as the Reporter: Cell Cycle; conditions: HCT116 cell cycle arrest, propidium iodide DNA content, 16 h
Source text: Homeostasis of cellular proteins is maintained through a combination of synthesis and degradation. The pathway that accounts for the majority of protein degradation is the ubiquitin-proteasomal pathway. Ubiquitin (Ub) is highly conserved in all cells and the generation of a multi-Ub chain typically targets proteins for degradation by the proteasome. However, ubiquitination is highly reversible and dynamic. Deubiquitination, the reverse process, is catalyzed through the action of enzymes referred to as isopeptidases or deubiquitinating enzymes (DUBs). This group of enzymes is collectively responsible for maintaining adequate pools of free ubiquitin and regulating the ubiquitination status of cellular proteins. The class of DUBs referred to as the ubiquitin-specific proteases (USP) family functions endoproteolytically to cleave Ub chains from a wide range of protein substrates. […] Cells in G2 have twice the fluorescence as cells in G1, and the Acumen allows the cells to be binned by their individual fluorescence properties. Therefore, in the presence of an active USP2 inhibitor the fluorescence of a cell would be lower since it would not progress from G1 to S and then G2. […]
HCT116 cells at 600 cells/well were plated in 96-well plates and allowed to adhere overnight (37C, […]). […] Intensity of the DNA stain per cell was quantified using the Acumen plate reader. […]

SMILES	Potency
Cc1ccc(S(=O)(=O)Nc2cc(C(F)(F)F)ccc2C(=O)Nc2nc(-c3ccccc3)cs2)cc1	2000 nM (active)
